Source: PubChem BioAssay (Tox21)
Results filed as inconclusive are left out. Where a call stands in place of a potency, no number is given. Active and inactive are the calls of the source. Calls follow the shape of the dose curve; as a rule, active = well fitted cell-killing curve with a large enough effect in the repeat runs; inconclusive = weak or mixed curves, or effect the other way; inactive = flat fitted curve, though single readings scatter.
Potency is read from the fitted curve at half-maximal effect.

Assay: cAMP Responsive Elements (CRE) small molecule antagonists, cell-based qHTS assay: qHTS cell viability counter screen (AID 2060913); also: nearly all actives have a fitted effect of over 40% in size
Conditions: CRE-bla HEK293T viability, CellTiter-Glo luminescence, 5 h; series mostly up to 92.4 µM
How it was run: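 CRE-bla HEK293T cells (2,000/well, 18 h) given compound plus NKH477 0.25 uM final for 3 h at 37C; viability counter-screen by CellTiter-Glo luminescence in same wells after 30 min.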
For Cc1cc(C(C)(C)c2ccc(O)c(C)c2)ccc1O, the Potency was “inactive”.
For O=C(Cl)OCc1ccccc1, the Potency was “inactive”.
With Clc1cccc2ccccc12 the Potency was “inactive”.
For [N-]=[N+]=CC(=O)OC[C@H](N)C(=O)O, the Potency was “inactive”.
For CC1CC(CC2CCC(N)C(C)C2)CCC1N (centres undefined), the Potency was “inactive”.
In the case of Cc1cc(C)cc(OP(=O)(Oc2cc(C)cc(C)c2)Oc2cc(C)cc(C)c2)c1, the Potency is reported as “inactive”.
In the case of CC(C)[C@H](C(=O)OC(C#N)c1cccc(Oc2ccccc2)c1)c1ccc(OC(F)F)cc1 (some centres undefined), the Potency is reported as “inactive”.
For c1ccc(Nc2ccc(Nc3ccccc3)cc2)cc1, the Potency was “inactive”.
For Fc1ccc(Oc2ccnc3cc(Cl)cc(Cl)c23)cc1, the Potency was “inactive”.
In the case of CC(C)CC#N, the Potency is reported as “inactive”.
For COc1ccc([N+](=O)[O-])cc1O, the Potency was “inactive”.
For O=C=NC1CCCCC1, the Potency was “inactive”.
With COc1ccc(-c2ccccc2)cc1NNC(=O)OC(C)C the Potency was “inactive”.
For CC(=O)Nc1ccc2c(c1)Cc1ccccc1-2, the Potency was “inactive”.
With CNC(=O)Oc1ccccc1C1OCCO1 the Potency was “inactive”.
For ClCCOCOCCCl, the Potency was “inactive”.
For O=[N+]([O-])c1cc([N+](=O)[O-])c2ccccc2c1, the Potency was “inactive”.
With CC(Cc1ccc(C(C)(C)C)cc1)CN1C[C@@H](C)O[C@@H](C)C1 (some centres undefined) the Potency was “inactive”.
With CN(C)C(=S)[S-].CN(C)C(=S)[S-].[Cu+2] the Potency was 13.2 µM (active).
For CNC(=O)O/N=C(\C)C(C)S(C)(=O)=O (centres undefined), the Potency was “inactive”.
With N#Cc1nn(-c2c(Cl)cc(C(F)(F)F)cc2Cl)c(N)c1S(=O)C(F)(F)F (centres undefined) the Potency was “inactive”.
With O=[N+]([O-])c1c2ccccc2cc2ccccc12 the Potency was “inactive”.
For CCOP(=S)(Oc1cnc(C(C)(C)C)nc1)OC(C)C (centres undefined), the Potency was “inactive”.
For CC(=O)[O][Pb]([c]1ccccc1)([c]1ccccc1)[c]1ccccc1, the Potency was 18 µM (active).
With CCOc1ccc(C(C)(C)COCc2cccc(Oc3ccccc3)c2)cc1 the Potency was “inactive”.
With Brc1ccc(Oc2ccc(Br)cc2Br)c(Br)c1 the Potency was “inactive”.
With O=C(O)C(F)(F)C(F)(F)C(F)(F)C(F)(F)C(F)(F)F the Potency was “inactive”.
With CC(C(=O)c1ccccc1)N(C)C (centres undefined) the Potency was “inactive”.
With CCCCN(CC)C(=O)SCCC the Potency was “inactive”.
With ClC=C(Cl)Cl the Potency was “inactive”.
With ClC(Cl)c1ccccc1 the Potency was “inactive”.
In the case of CCC[N+]1(C)CCCC1, the Potency is reported as “inactive”.
For O=C(CCl)NCO, the Potency was “inactive”.
In the case of O=S1OCC2C(CO1)C1(Cl)C(Cl)=C(Cl)C2(Cl)C1(Cl)Cl (centres undefined), the Potency is reported as 61.1 µM (active).
In the case of CN(C)C1CCCCC1, the Potency is reported as “inactive”.
With c1ccc2c(c1)OCC(C1=NCCN1)O2 (centres undefined) the Potency was “inactive”.
In the case of O=[N+]([O-])/C=C/c1ccccc1, the Potency is reported as “inactive”.
With C=CC(=O)OC(C)(C)C the Potency was “inactive”.
With c1ccc2c(c1)Nc1ccccc1S2 the Potency was “inactive”.
